Experimental data as given in PubChem BioAssay AID598 (SRMLSC, 2007).
Among all 85,000 compounds or so, about 5,100 (6%) were called active. The entries come from a sample that favours actives as a whole. Values without a mark were called inactive.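 Rule for the calls: active = viability at or below 40%; inactive = viability above 40%.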

Assay: H69AR cell viability reduction – human, 86K library, primary screen (AID 598);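 note: multidrug resistant small cell line overexpressing MRP-1 efflux transporter; 100% = mean luminescence of untreated control wells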
Conditions: H69AR lung tumor viability, ATP luminescence, 72 h; at 10 µM; hits give low values

Row | SMILES | viability
1 | OC(CNCC1CCCO1)Cn1c2ccc(Br)cc2c2cc(Br)ccc21 (configuration not stated) | 1.09% (active)
2 | O=C(COc1cc(Cl)c(Cl)cc1Cl)NC(=O)NC1CCCC1 | 90.7%
3 | CC(C)n1c(C(O)c2ccccc2)nc2ccccc21 (configuration not stated) | 104%
4 | CCOc1cc(N2CCOCC2)c(OCC)cc1NC(=O)COC(=O)[C@H](Cc1c[nH]c2ccccc12)NC(C)=O | 71.8%
5 | Cc1ccc(C(=O)NCC2CCCO2)o1 (configuration not stated) | 93.7%
6 | Cc1ccc(SCC(=O)Nc2ncc(C)s2)cc1 | 94.5%
7 | CCOc1cc(C(=S)N2CCOCC2)ccc1O | 85.1%
8 | CCS(=O)(=O)c1ccc2oc(SCC(=O)N3c4ccccc4CC3C)nc2c1 (configuration not stated) | 63.3%
9 | CCCCc1nnc(NC(=O)CSc2nc(C)cc(=O)[nH]2)s1 | 92.2%
10 | Cc1ccc(CN(C(=O)c2sc3ccccc3c2Cl)C2CCS(=O)(=O)C2)cc1 (configuration not stated) | 18.5% (active)
11 | O=C(N/N=C/c1ccc(O)cc1)/C(=C/c1ccc([N+](=O)[O-])cc1)NC(=O)c1ccccc1 | 88.2%
12 | N#C/C(=C(\O)CCl)c1nnc2n1CCCCC2 | 26.2% (active)
13 | CCCCNC(=O)CSc1nnc(-c2ccco2)n1C | 81.6%
14 | CC(=O)c1cc2c(cc1NC(=O)CN1CCCCCC1)OCO2 | 79.5%
15 | CCOC(=O)c1ccc(COC(=O)CCc2nc(-c3ccccc3)c(-c3ccccc3)o2)cc1 | 71.5%
16 | COC(=O)CNS(=O)(=O)c1ccc(OC)cc1 | 91.5%
17 | O=S(=O)(NCCc1ccccc1)c1ccccc1 | 103%
18 | CCn1nc(C)c(NC(=O)/C=C/c2ccc(OC)c(COc3ccc(Br)cc3)c2)c1C | 28.8% (active)
19 | Cc1cc(C)c(S(=O)(=O)N2C=CC(C(F)(F)F)=NCC2)c(C)c1 | 109%
20 | CCCCOC(=O)Cn1c(=N)n(CCN(CC)CC)c2ccccc21 | 91.2%
21 | CCNC(=O)NC(=O)C(C)OC(=O)c1cc(S(=O)(=O)N2CCCCCC2)ccc1OC (configuration not stated) | 84.3%
22 | COc1cc(OC)c(NC(=O)c2ccc(Br)o2)cc1Cl | 58.5%
23 | Cc1ccc(-n2c(CNc3ccc(F)cc3)nnc2SCC(=O)N2CCOCC2)cc1 | 92%
24 | Cc1cc2nc(SCCN3CCOCC3)[nH]c2cc1C | 109%
25 | CC1CC2=C(CC1/C=N/NC(N)=S)C(C)(C)CCC2 (configuration not stated) | 2.3% (active)

Row | SMILES | viability
26 | CCCc1nc2ccccc2c(C(=O)OCc2nnc(-c3cc(OC)c(OC)c(OC)c3)o2)c1CC | 50.2%
27 | CCCCC(=O)Nc1ccc(C(=O)NCCCn2ccnc2)cc1 | 7.32% (active)
28 | CCNS(=O)(=O)c1ccc(NC(=O)Nc2cccc(OC)c2)cc1 | 82.3%
29 | C=CCn1c(SCc2c(C)noc2C)nc2sc3c(c2c1=O)CCC(C)C3 (configuration not stated) | 29.4% (active)
30 | O=C(CSCc1ccccc1)N1CCc2ccccc21 | 84.8%
31 | C=C(C)Cn1c(SCC(=O)NCc2ccco2)nc2sc3c(c2c1=O)CCC3 | 49.4%
32 | CCOC(=O)c1c(C)oc2ccc(OCC(=O)N(CC)CC)cc12 | 38.9% (active)
33 | COC(=O)CNC(=O)c1ccccc1F | 85.2%
34 | CC(C)C(=O)NC(NC(=S)NC1CCS(=O)(=O)C1)C(Cl)(Cl)Cl (configuration not stated) | 102%
35 | O=S(=O)(NC1CCCCC1)c1ccc(F)c2ccccc12 | 86.6%
36 | Cc1ccc(N(CC(=O)Nc2cccc(N(C)S(C)(=O)=O)c2)S(C)(=O)=O)cc1 | 85.4%
37 | Cc1cc(C)c2c(n1)nn1c(-n3ccnc3)cc(C)nc21 | 74.5%
38 | O=C(Cc1ccccc1)Nc1c(C(=O)N2CCCCCC2)cnn1-c1ccccc1 | 96.5%
39 | CCOc1ncccc1C(=O)OCc1cn2cc(Cl)ccc2n1 | 35.2% (active)
40 | O=C(Nc1nnc(SCc2ccccc2)s1)c1ccco1 | 96%
41 | COc1cccc(OCCOc2cccc(/C=N/n3cnnc3)c2)c1 | 84.3%
42 | Cc1c(-c2ccccc2)nc(N)c(C#N)c1-c1cccs1 | 77%
43 | OC(CN1C2=NCCCN2c2ccccc21)c1ccc(Br)cc1 (configuration not stated) | 86.5%
44 | COc1ccc(C2=NOC(C(=O)NCc3ccco3)C2)cc1OC (configuration not stated) | 28.7% (active)
45 | CCCc1nc2sc3c(c2c(=O)n1NC(=O)CCCl)CCCC3 | 36% (active)
46 | O=C(CN1CCOCC1)Nc1cc(Cl)ccc1Cl | 93.4%
47 | O=C(Cn1cnc2c(cnn2-c2ccc(F)cc2)c1=O)NCCc1ccccc1 | 99.4%
48 | Cc1[nH]n(-c2cccc(Cl)c2)c(=O)c1/C=N/n1c(C)nc2ccccc2c1=O | 29.1% (active)
49 | CCCOn1c(-n2nc(C)cc2C)nc2ccccc2c1=O | 93.8%
50 | COc1ccc(C2=NOC3(CC(=O)N(c4ccc(C)cc4)C3=O)C2)cc1 (configuration not stated) | 98.4%

Row | SMILES | viability
51 | CCN1CCCC1Cn1cnc2c([nH]c3cc(OC)ccc32)c1=O (configuration not stated) | 79.9%
52 | C=CCn1c(SCc2c(C(=O)OC)sc(N)c2C(=O)OC)nnc1-c1ccc(Cl)cc1 | 45.2%
53 | COc1cccc(OCc2cc(/C=N/NC(=O)c3nc(Cl)c(Cl)c(N)c3Cl)ccc2OC)c1 | 19.7% (active)
54 | CCn1cc(C(=O)NCC2CCCO2)c(=O)c2cc(S(=O)(=O)N3CCCCC3)ccc21 (configuration not stated) | 87.7%
55 | CCOc1nc(-c2ccc(OC)cc2)ccc1-c1noc(-c2cc(OC)c(OC)c(OC)c2)n1 | 13.9% (active)
56 | COc1ccc(C2CC(=O)n3c(nc4ccccc43)S2)cc1OC (configuration not stated) | 115%
57 | O=C1CC(C(F)(F)C(F)(F)C(F)(F)C(F)(F)F)=Nc2ccccc2N1 | 92.7%
58 | COc1ccccc1C(=O)n1nc(-c2ccccc2)nc1N | 90.3%
59 | CCOCCCNC(=O)C(NC(=O)CNC(=O)c1ccccc1)c1ccc(C)cc1 (configuration not stated) | 101%
60 | COc1ccc(NC(=O)CC2COc3ccccc3O2)c(OC)c1 (configuration not stated) | 105%
61 | CCOC(=O)CN(Cc1ccc(OC)c(OC)c1)S(=O)(=O)c1ccc(OC)cc1 | 87.8%
62 | CC1(C)Cc2cccc(OCC(N)=O)c2O1 | 102%
63 | COc1cc(C)c(C(C)C)cc1S(=O)(=O)n1ccnc1 | 101%
64 | Cc1nc(-c2ccc(NC(=O)c3cccs3)cc2)cs1 | 70.7%
65 | CC1=C(C(=O)Nc2ccccc2)C(c2ccco2)C(C#N)=C(SCC(N)=O)N1 (configuration not stated) | 91%
66 | CNC(=O)CSc1nnc(CCc2ccccc2)n1-c1ccccc1 | 83.2%
67 | Cc1cc(O)cc(O)c1C(=O)Cc1cnn(-c2ccccc2)c1 | 79.8%
68 | Cc1cc(C)c2c(n1)nn1c(N3CCN(c4cccc(Cl)c4)CC3)cc(C)nc21 | 17.6% (active)
69 | CC1(C)NC(=O)N(CCCCSc2ccc(Cl)cc2)C1=O | 79%
70 | CCc1ccc(CNC(=O)C2CC(=O)N(CCc3ccc(C)cc3)C2)cc1 (configuration not stated) | 99.5%
71 | CCCNC(=O)CN(Cc1ccccc1F)S(=O)(=O)c1ccc(C)cc1 | 98.5%
72 | O=C(C(NS(=O)(=O)c1cccc2nsnc12)c1ccccc1)N1CCN(c2ccccc2)CC1 (configuration not stated) | 52.6%
73 | CCOC(=O)N1CCN(C(=O)c2ccc(CN(c3ccc(C)c(C)c3)S(C)(=O)=O)cc2)CC1 | 70.5%
74 | N=c1c2c3c(sc2ncn1CCCN1CCOCC1)CCCCC3 | 71%
75 | C#CCN1C(=O)C(O)(CC(=O)c2cc(OC)ccc2OC)c2ccccc21 (configuration not stated) | 17.6% (active)

Row | SMILES | viability
76 | COc1ccc(Nc2cc(=O)oc3ccccc23)cc1 | 18.4% (active)
77 | CCN(CC)C(=O)CSc1nc2ccccc2o1 | 91.7%
78 | O=C(c1ccc(Cl)c(Cl)c1)N1CCCC1 | 95.3%
79 | Cc1cc(C)nc(N2CCN(c3ncnc4c3oc3ccccc34)CC2)n1 | 103%
80 | Nc1ccc(C(=O)OCC(=O)NC2CCCc3ccccc32)cc1[N+](=O)[O-] (configuration not stated) | 63.4%
81 | Cc1ccc(-c2noc(CSc3nnc(-c4ccccc4)n3C)n2)cc1 | 85.9%
82 | CC(c1ccco1)N(C(=O)Nc1ccccc1)C1CCCCC1 (configuration not stated) | 77.7%
83 | Cc1cc(=O)oc2cc(OCC3CC(c4ccccc4Cl)=NO3)ccc12 (configuration not stated) | 27.1% (active)
84 | Cc1ccc(-c2noc(CC(c3ccccc3)c3ccccc3)n2)cc1 | 97.1%
85 | CCOc1ccc(-n2c(N)c(C(=O)NCC3CCCO3)sc2=S)cc1 (configuration not stated) | 94.8%
86 | CC(C)=C1SC(N2CCN(c3cccc(C)c3)CC2)=NC1=O | 96.9%
87 | Cc1ccnc(N2CCC(C(=O)NC3CCCCCC3)CC2)n1 | 77.9%
88 | C1=C(CCNc2ncnc3c2cnn3-c2ccccc2)CCCC1 | 77%
89 | Cc1cc2nnc(SCC(=O)N3CCN(c4ccccc4)CC3)n2c(N)n1 | 64.4%
90 | Cc1ccc(NC(=S)NC(NC(=O)Cc2cccc3ccccc23)C(Cl)(Cl)Cl)cc1 (configuration not stated) | 0.99% (active)
91 | COc1ccc([N+](=O)[O-])cc1C1NN=C(c2cccc3ccccc23)S1 (configuration not stated) | 27.1% (active)
92 | CCOc1cc(/C=N/O)cc(Br)c1OC | 90.5%
93 | CC(=O)C1=C(C)NC(C)=C(C(C)=O)C1c1cn(-c2ccccc2)nc1-c1cccs1 | 93.4%
94 | CCCC1(C(=O)OCC)NC(c2ccc(N(C)C)cc2)C2C(=O)N(c3ccc4c(c3)OCCO4)C(=O)C21 (configuration not stated) | 80%
95 | CCCCNC(=O)C1(c2ccc(OC)cc2)CCOCC1 | 93.8%
96 | CCCCCCc1cc2cc(-c3nnc(-c4cccc(OC)c4)o3)c(=O)oc2cc1O | 2.32% (active)
97 | Cc1cc(C)cc(N(CC(=O)NCC2CCCO2)S(=O)(=O)c2c(C)noc2C)c1 (configuration not stated) | 92.5%
